Where “and” joins values, the source holds several entries; their conditions need not be identical. Equal entries are not always repeated. The whole screen tested about 5,500 compounds, of which about 2,000 (36%) were called active. Not shown: some 18% with an inconclusive outcome. Cut-off read from the data, not from the text of the source: active = normalized growth mostly below about 0.91 (no sharp cut-off); inconclusive = no clear call, values can overlap the other calls; inactive = mostly above about 0.92. This is one part of the list.
Assay: chemical genetic growth profiling, strain panel (AID 1159580);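 note: tested at 20 µM; growth read once vehicle control cultures reached saturation at 30 °C; 1 = growth at the plate median or of vehicle wells; lower values mean less growth of the strain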
Conditions: growth OD

Measured: normalized growth

COc1ccc2cc([C@H](C)C(=O)O)ccc2c1
active: S. cerevisiae deletion strains, locus YLR113W, strain HOG1, hits give low values 0.757 | S. cerevisiae deletion strains, locus YNL298W, strain CLA4, hits give low values 0.848 | S. cerevisiae deletion strains, locus YPL256C, strain CLN2, hits give low values 0.807
inactive: S. cerevisiae deletion strains, locus YJR075W, strain HOC1, hits give low values 1.01 and 0.988 | S. cerevisiae deletion strains, locus YKL009W, strain mrt4, hits give low values 0.916 | S. cerevisiae deletion strains, locus YKL068W, hits give low values 0.983 | S. cerevisiae deletion strains, locus YKL085W, strain MDH1 (second series), hits give low values 0.977 | S. cerevisiae deletion strains, locus YKL085W, strain MDH1, hits give low values 0.977 | S. cerevisiae deletion strains, locus YKL160W, strain elf1, hits give low values 0.988 | S. cerevisiae deletion strains, locus YKL190W, strain CNB1, hits give low values 1 | S. cerevisiae deletion strains, locus YKR001C, strain vps1, hits give low values 0.943 | S. cerevisiae deletion strains, locus YKR026C, strain gcn3, hits give low values 0.983 | S. cerevisiae deletion strains, locus YKR091W, strain srl3, hits give low values 0.982 | S. cerevisiae deletion strains, locus YLL001W, strain dnm1, hits give low values 0.982 | S. cerevisiae deletion strains, locus YLL026W, hits give low values 0.997 | S. cerevisiae deletion strains, locus YLL041C, strain sdh2, hits give low values 0.971 | S. cerevisiae deletion strains, locus YLR027C, strain aat2, hits give low values 0.971 | S. cerevisiae deletion strains, locus YLR039C, strain RIC1, hits give low values 0.929 | S. cerevisiae deletion strains, locus YLR058C, strain SHM2, hits give low values 1.01 | S. cerevisiae deletion strains, locus YLR102C, strain apc9, hits give low values 0.986 | S. cerevisiae deletion strains, locus YLR221C, strain rsa3, hits give low values 0.993 | S. cerevisiae deletion strains, locus YLR258W, strain gsy2, hits give low values 0.982 | S. cerevisiae deletion strains, locus YLR262C, strain YPT6 (second series), hits give low values 0.944 | S. cerevisiae deletion strains, locus YLR262C, strain YPT6, hits give low values 0.903 | S. cerevisiae deletion strains, locus YLR268W, strain sec22, hits give low values 1.05 | S. cerevisiae deletion strains, locus YLR320W, strain mms22, hits give low values 0.955 | S. cerevisiae deletion strains, locus YLR330W, strain CHS5, hits give low values 0.997 | S. cerevisiae deletion strains, locus YLR342W, strain FKS1 (second series), hits give low values 0.98 | S. cerevisiae deletion strains, locus YLR342W, strain FKS1, hits give low values 0.967 | S. cerevisiae deletion strains, locus YLR357W, strain rsc2, hits give low values 0.963 | S. cerevisiae deletion strains, locus YLR370C, strain arc18, hits give low values 0.971 | S. cerevisiae deletion strains, locus YLR371W, strain rom2, hits give low values 0.989 | S. cerevisiae deletion strains, locus YLR384C, strain iki3, hits give low values 0.976 | S. cerevisiae deletion strains, locus YLR418C, strain cdc73, hits give low values 0.971 | S. cerevisiae deletion strains, locus YML016C, strain PPZ1, hits give low values 1 | S. cerevisiae deletion strains, locus YML032C, strain rad52, hits give low values 1 | S. cerevisiae deletion strains, locus YML120C, strain ndi1, hits give low values 0.99 | S. cerevisiae deletion strains, locus YML124C, strain tub3, hits give low values 0.992 | S. cerevisiae deletion strains, locus YMR058W, strain fet3, hits give low values 0.969 | S. cerevisiae deletion strains, locus YMR078C, strain ctf18, hits give low values 0.977 | S. cerevisiae deletion strains, locus YMR125W, strain sto1, hits give low values 0.972 | S. cerevisiae deletion strains, locus YMR129W, hits give low values 0.96 | S. cerevisiae deletion strains, locus YMR205C, strain PFK2, hits give low values 0.974 | S. cerevisiae deletion strains, locus YMR223W, strain ubp8, hits give low values 0.963 | S. cerevisiae deletion strains, locus YMR231W, strain pep5, hits give low values 0.987 | S. cerevisiae deletion strains, locus YMR263W, strain SAP30, hits give low values 1.01 and 0.996 | S. cerevisiae deletion strains, locus YMR307W, strain GAS1, hits give low values 0.955 | S. cerevisiae deletion strains, locus YNL067W, strain RPL9B, hits give low values 1.02 | S. cerevisiae deletion strains, locus YNL071W, strain lat1, hits give low values 0.96 | S. cerevisiae deletion strains, locus YNL128W, strain TEP1, hits give low values 0.996 and 0.976 | S. cerevisiae deletion strains, locus YNL153C, strain GIM3, hits give low values 1.02 and 1.01 | S. cerevisiae deletion strains, locus YNL175C, strain NOP13, hits give low values 0.964 | S. cerevisiae deletion strains, locus YNL183C, strain NPR1, hits give low values 0.88 | S. cerevisiae deletion strains, locus YNL197C, strain WHI3, hits give low values 0.963 | S. cerevisiae deletion strains, locus YNL209W, strain ssb2, hits give low values 0.978 | S. cerevisiae deletion strains, locus YNL224C, strain SQS1, hits give low values 0.978 | S. cerevisiae deletion strains, locus YNL233W, strain BNI4, hits give low values 1.02 | S. cerevisiae deletion strains, locus YNL248C, strain rpa49, hits give low values 0.977 | S. cerevisiae deletion strains, locus YNL250W, strain rad50, hits give low values 0.928 | S. cerevisiae deletion strains, locus YNL271C, strain bni1, hits give low values 0.938 | S. cerevisiae deletion strains, locus YNL307C, strain MCK1, hits give low values 0.98 | S. cerevisiae deletion strains, locus YNL322C, strain KRE1 (second series), hits give low values 0.938 | S. cerevisiae deletion strains, locus YNL322C, strain KRE1, hits give low values 1.01 and 0.995 | S. cerevisiae deletion strains, locus YNR049C, strain mso1, hits give low values 0.972 | S. cerevisiae deletion strains, locus YNR052C, strain pop2, hits give low values 0.969 | S. cerevisiae deletion strains, locus YOL006C, strain TOP1, hits give low values 1.06 | S. cerevisiae deletion strains, locus YOL012C, strain htz1 1.17 | S. cerevisiae deletion strains, locus YOL147C, strain pex11, hits give low values 0.994 | S. cerevisiae deletion strains, locus YOR001W, strain rrp6, hits give low values 0.957 | S. cerevisiae deletion strains, locus YOR061W, strain CKA2, hits give low values 1 | S. cerevisiae deletion strains, locus YOR069W, strain VPS5, hits give low values 1 | S. cerevisiae deletion strains, locus YOR070C, strain gyp1, hits give low values 0.978 | S. cerevisiae deletion strains, locus YOR080W, strain dia2, hits give low values 0.976 | S. cerevisiae deletion strains, locus YOR083W, strain WHI5 (second series), hits give low values 0.972 | S. cerevisiae deletion strains, locus YOR083W, strain WHI5, hits give low values 1.01 | S. cerevisiae deletion strains, locus YOR106W, strain vam3, hits give low values 0.978 | S. cerevisiae deletion strains, locus YOR136W, strain idh2, hits give low values 0.993 | S. cerevisiae deletion strains, locus YOR144C, strain elg1, hits give low values 0.995 | S. cerevisiae deletion strains, locus YOR184W, strain ser1, hits give low values 0.958 | S. cerevisiae deletion strains, locus YOR231W, strain MKK1, hits give low values 0.898 | S. cerevisiae deletion strains, locus YOR265W, strain rbl2, hits give low values 0.994 | S. cerevisiae deletion strains, locus YOR270C, strain vph1, hits give low values 0.938 | S. cerevisiae deletion strains, locus YOR290C, strain snf2, hits give low values 0.937 | S. cerevisiae deletion strains, locus YOR316C, strain cot1, hits give low values 0.999 | S. cerevisiae deletion strains, locus YPL051W, strain arl3, hits give low values 0.994 | S. cerevisiae deletion strains, locus YPL055C, strain LGE1, hits give low values 0.99 and 0.992 | S. cerevisiae deletion strains, locus YPL078C, strain atp4, hits give low values 0.979 | S. cerevisiae deletion strains, locus YPL106C, strain sse1, hits give low values 0.994 | S. cerevisiae deletion strains, locus YPL240C, strain hsp82, hits give low values 0.993 | S. cerevisiae deletion strains, locus YPL241C, strain CIN2, hits give low values 1 | S. cerevisiae deletion strains, locus YPR119W, strain clb2, hits give low values 0.977 | S. cerevisiae deletion strains, locus YPR141C, strain kar3, hits give low values 0.961 | S. cerevisiae deletion strains, locus YPR163C, strain tif3, hits give low values 0.987 | S. cerevisiae deletion strains, locus YPR167C, strain met16, hits give low values 0.986 | S. cerevisiae deletion strains, strain wtn01, hits give low values 1.01 | S. cerevisiae strains, strain wild type, hits give low values 1

From PubChem BioAssay AID1159580 (chemical genetic matrix, 2015)
